Tgondii IFNg: T. gondii growth inhibition with IFN-gamma, primary screen, cell-based; AID 1259416, 2018; Toxoplasma gondii growth in IFN-gamma-treated host cells; hits give low values; 69,000 tested, 3.8% active; activity change, negative = inhibition, % (no concentration beside the values); in the data active means activity change below about -70%, passing the limit was not always enough;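 further: host cells are HeLa cells infected with Toxoplasma gondii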
* marks the source's active call; other numbers are inactive results; i = inactive; ! = not active in a repeat. The sample as a whole holds a higher share of hits than the screen did.

SMILES | Tgondii IFNg
Cc1ccc2[nH]c3c(c2c1)CCNC31C(=O)N(CC(C)C)c2ccccc21 (stereo not given) | 413.4
O=C(c1ccccc1)N1CCc2c([nH]c3ccccc23)C1c1ccc(Cl)cc1 (stereo not given) | -99.2*
Cc1ccc(-c2nc(Cn3nnc(-c4nc(-c5ccc(F)cc5)no4)c3C)c(C)o2)cc1 | -20.9
CC(C)(C)c1ccc(/C=C/C(=O)Nc2ccc3c(c2)OCCO3)cc1 | -73.0*
Cc1scc(NS(=O)(=O)c2ccc3c(c2)sc(=O)n3C)c1C | -39.6
COc1ccc(C#Cc2cccc(-c3nc(C(=O)Nc4ccc(-c5ccccc5)cc4)cc4c3[C@@H](CCO)N(S(=O)C(C)(C)C)C4)c2)cc1OC (stereo not given in full) | -71.2*
Cc1ccccc1-c1ccc2c(c1)O[C@@H](CN(C)C(=O)Nc1ccc(C(F)(F)F)cc1)[C@@H](C)CN([C@H](C)CO)S2(=O)=O | 65.5
O=C(Nc1cccc(Br)c1)N1CCC2(CC1)Nc1cc(F)ccc1-n1cccc12 | -4.6
COc1ccc(C(=O)N2Cc3cnn(Cc4ccc(F)cc4)c3C2)c(OC)c1 | -22.5
Cn1cc(CN2CCC3(CC(=O)N(c4ccccc4)C3)C2)cn1 (stereo not given) | -3.1
Cc1noc(C)c1C1CCCN1C(=O)Cn1nc(C(F)(F)F)cc1C (stereo not given) | 4.7
Cc1cc(-c2cc(=O)[nH]nc2C2CCN(C(=O)Cc3ccccc3F)CC2)on1 | -9.5
CN(C)CCC1(c2ccc(Cl)cc2)Cc2ccccc2C(=O)O1 (stereo not given) | 14.1
Cc1ccc(C)c(NC(=O)c2nnn(Cc3nc(-c4ccc(OC(C)C)cc4)oc3C)c2C)c1 | 11.0
O=C(NC(=S)Nc1ccc2c(c1)CCC2)c1ccccc1 | -4.7
C[C@@H](Cn1nnc2ccccc21)NC(=O)c1ccc2c(c1)OCO2 | 64.6
O=C(c1cc2cccnc2n(Cc2ccccc2F)c1=O)N1CCCc2ccccc21 | 3.9
CCOc1cc2ncc(C#N)c(Nc3ccc(OCc4ccccn4)c(Cl)c3)c2cc1NC(=O)/C=C/CN(C)C | -81.3*
CCn1ccnc1CC1COc2ccccc2O1 (stereo not given) | -18.5
CN(Cc1cnc(-c2ccccn2)nc1)Cc1cnn(-c2ccccc2)c1 | 4.1
Cc1ccc(-c2coc(-c3ccc(NC(=O)Nc4cc(F)ccc4F)cc3)n2)c(C)c1 | 13.0
CSc1ccc2c(c1)N(CCC1CCCCN1C)c1ccccc1S2 (stereo not given) | -95.3*!
COC(=O)c1cc2n(n1)CCCN(Cc1cccn1-c1ccccn1)C2 | -1.5
C[C@@H]1CCCCO[C@H](CN(C)S(=O)(=O)c2ccccc2)[C@@H](C)CN([C@H](C)CO)C(=O)c2cc(NC(=O)Nc3ccc4c(c3)OCO4)ccc2O1 | 446.3
CCOC(=O)c1nc(C)nc(Sc2ccc(Cl)cc2)c1C | 10.7
SMILES | Tgondii IFNg
Cc1nc(-c2ccc(Cl)cc2)sc1CCNS(=O)(=O)c1ccc(F)cc1 | 166.0
CC1NC(=O)COC12CCN(Cc1nccs1)CC2 (stereo not given) | -3.2
O=C(CCC1CCCC1)N1CCc2c([nH]c3ccccc23)C1c1ccc(F)cc1 (stereo not given) | -66.7
NC(=O)c1ccccc1-c1ccc(F)cc1Cl | -1.4
COCC(=O)N1CCc2ccc(=O)n(CC3CCOCC3)c2CC1 | 48.4
Cc1nnc(CN2CCCCC2CCN2CCOCC2)s1 (stereo not given) | 8.1
N=C1SC(c2ccccc2)C(=O)N1c1nc2ccccc2s1 (stereo not given) | -82.1*
Cc1ccc(CN2CCN(Cc3cnc(C)[nH]3)CC2=O)cc1 | 0.6
O=C(CSCc1ccccc1Cl)N1CCS(=O)(=O)CC1 | 67.5
C[C@H](CO)N1C[C@H](C)[C@H](CN(C)C(=O)Nc2cccc3ccccc23)Oc2ncccc2C1=O | -118.7*
CCNc1ccnc(N2CCN(Cc3ccc4c(c3)OCO4)CC2)n1 | -12.8
COC1C2CCC1N(C(=O)CCc1ccccc1Cl)CCO2 (stereo not given) | -3.0
COc1ccc(C(=O)Nc2ccc(N3CCCC3)cc2)cc1OC | -5.2
Cc1cc(C)c(N2C(=O)C3C(c4ccccc4)C=CC(c4ccccc4)C3C2=O)c(C)c1 (stereo not given) | -98.8*
Cc1cccc(C(=O)NCCc2sc(-c3ccccc3)nc2C)c1 | 425.7
O=c1cc(O)c2ccccc2n1-c1ccccc1 | 46.1
Cc1ccsc1-c1nc(CN2CCCN(C(=O)C3CCCO3)CC2)c(C)o1 (stereo not given) | -47.2
Cc1ccc(-c2coc(-c3ccc(NC(=O)Nc4ccc(F)c(Cl)c4)cc3)n2)cc1 | 93.4
O=C(N[C@@H](CO)[C@H](O)c1ccc([N+](=O)[O-])cc1)C(Cl)Cl | -8.0
CC(=O)N1CCc2ncc(CNC(=O)c3cnn(C)c3)n2CC1 | 136.5
COc1cc(/C=C/C(=O)N2CCN(CC(=O)N3CCCC3)CC2)cc(OC)c1OC | 13.2
Cc1ncc(C(=O)N2CCCCC2)c(C2CCCN2C(=O)c2ccc3c(c2)OCCO3)n1 (stereo not given) | 2.3
Cc1ccc(C)c(-c2noc(-c3c(O)c4cc(C)ccc4[nH]c3=O)n2)c1 | 77.9
COc1ccccc1-c1nc(Cn2nnc(-c3nc(-c4cccc(C(F)(F)F)c4)no3)c2C)c(C)o1 | 13.3
COCC(=O)N1CCC2(C=CC(N(C)Cc3ccccn3)CC2)CC1 (stereo not given) | -1.2
SMILES | Tgondii IFNg
O=C(Cn1ncc2c(N3CCN(c4ccccn4)CC3)ncnc21)NCc1cccnc1 | 11.2
Cc1cccc(-c2nc(Cn3nnc(C(=O)NCc4cccc(Br)c4)c3C)c(C)o2)c1 | -98.0*
COc1ccc(NC(=O)N2C[C@@H]3N[C@H](C2)C3c2ccc(-c3ccncc3)cc2)cc1 (stereo not given in full) | -2.8
CCCN1C(=O)CCc2cc(NS(=O)(=O)c3ccc(CC)cc3)ccc21 | -81.6*
Cc1cc(C)cc(NC(=O)N2CCC3(CC2)CC(=O)c2ccccc2O3)c1 | 71.7
Cc1cc(F)ccc1NC(=O)CN1C(=O)CCc2cc(Br)ccc21 | 90.9
Cc1ccc2c(c1)cc(C(=O)NCc1nc(Cc3ccccc3)no1)n2C | -52.6
Fc1cccc(CN(Cc2cncn2Cc2ccccc2)CC2CCCO2)c1 (stereo not given) | -92.9*
Clc1nc2ccccc2c2[nH]c3ccccc3c12 | -95.2*
CN(CCOc1ccc(CC(Nc2ccccc2C(=O)c2ccccc2)C(=O)O)cc1)c1ccccn1 (stereo not given) | 7.0
C[C@@H]1CCCCO[C@@H](CN(C)C(=O)c2ccncc2)[C@H](C)CN([C@H](C)CO)C(=O)c2cc(NS(=O)(=O)c3cccs3)ccc2O1 | -19.7
CC(=O)N1CCC(C(=O)NCc2ccccc2)(N(C(=O)c2ccc(C)cc2)c2ccc(Cl)cc2)CC1 | -43.6
COc1ccc(/C=C/C(=O)N2CCCC(c3nc(C)ncc3Cc3ccccc3)C2)cc1 (stereo not given) | -5.0
CC(NC(=O)C1CSC(c2ccncc2)=N1)c1cc(=O)[nH]c(N2CCCC2)n1 (stereo not given) | 8.9
Cc1cc(C)nc(SCc2ccc(C(=O)Nc3nccs3)cc2)n1 | -88.5*
Cc1cccc(C(=O)Nc2nc(-c3ccccc3)c(-c3ccccc3)s2)c1 | -71.9*
C=C1/C(=C\C=C2/CCC[C@]3(C)[C@@H]([C@H](C)/C=C/C=C/C(O)(CC)CC)CC[C@@H]23)C[C@@H](O)C[C@@H]1O | 10.6
Cc1cc(C)c(NC(=O)CSCC(=O)c2ccc(Cl)cc2)c(C)c1 | -12.3
COCc1cncc2c1CCN(C(=O)c1ccncc1)C2 | -97.9*
CC(C)CNC(=O)c1cc2c(s1)CCN2C(=O)C1CC1 | -2.9
COc1ccc(S(=O)(=O)N(C)C[C@H]2Oc3ccc(NC(=O)Nc4ccc(C(F)(F)F)cc4)cc3C(=O)N([C@H](C)CO)C[C@@H]2C)cc1 | -42.0
COc1ccc(-c2nc(C)c(CCNS(=O)(=O)c3cc(OC)ccc3OC)s2)cc1 | 9.8
Cc1c(CN2CCC3(CC2)C(=O)N(Cc2ccccn2)C(=O)N3Cc2ccccc2)cnn1C | 18.5
COc1ccc(-c2nc(C)c(CCNC(=O)c3cccc(C(F)(F)F)c3)s2)cc1OC | i
COC(=O)c1cccc(C2CC(=O)Nc3cc(O)c(C)cc32)n1 (stereo not given) | -81.3*

Compound activity from PubChem BioAssay.
